# Measured values reported in the antibiotic and cytotoxicity screens of Wong et al. (2023).
# The whole screen tested about 39,000 compounds, of which about 3,300 (8.5%) were called active. What follows is part of a selection rich in actives, with near analogues and random picks from the rest.
# System: HepG2
# Assay: cytotoxicity call (relative viability < 0.9)
# Details: 10 µM
row,SMILES,cytotoxicity call
1,C[C@H]1OC(=O)CC[C@@H](O)/C=C/[C@@H](O)[C@@H]1O,inactive
2,C[C@@H]1CN([C@H](C)CO)C(=O)c2cc(NS(=O)(=O)c3ccccc3)ccc2O[C@H]1CN(C)S(=O)(=O)c1cn(C)cn1,inactive
3,C[C@@H]1CN([C@H](C)CO)C(=O)c2cccc(NC(=O)c3nc4ccccc4s3)c2O[C@@H]1CN(C)C(=O)Nc1ccc(C(F)(F)F)cc1,inactive
4,Cc1cc(C(=O)Nc2cccc3c2O[C@@H](CN(C)C(=O)Nc2ccc4c(c2)OCO4)[C@H](C)CN([C@H](C)CO)C3=O)n(C)n1,inactive
5,CC(C)N1CC[C@@H](CNCc2ccc(Oc3ccccc3)cc2)Oc2c(NC(=O)c3ccncc3)cccc2C1=O,inactive
6,COc1ccc2c3c([nH]c2c1)[C@H](CO)N(Cc1ccc(cc1)Cl)C[C@]13CCN(CC1)Cc1ccccc1,active
7,C[C@H]1CN([C@@H](C)CO)C(=O)c2cc(NC(=O)Nc3cccc4ccccc34)ccc2O[C@@H]1CN(C)Cc1ccc(C(=O)Nc2ccccc2N)cc1,inactive
8,COc1cc2nccc(Oc3ccc(NC(=O)C4(C(=O)Nc5ccc(F)cc5)CC4)cc3)c2cc1OC,inactive
9,C[C@H](CO)N1C[C@H](C)[C@@H](CN(C)S(=O)(=O)c2ccc(F)cc2)Oc2c(NS(=O)(=O)c3ccccc3)cccc2C1=O,inactive
10,O=C1NCc2ccccc21,inactive
11,O=C1c2c(O)cc(CO)cc2C(OC2OC(CO)C(O)C(O)C2O)c2cccc(OC3OC(CO)C(O)C(O)C3O)c21 (stereo not drawn) [CASANTHRANOL [cascaroside A shown] ],inactive
12,Cc1ccc(S(=O)(=O)N(C)C[C@H]2Oc3ccc(NS(C)(=O)=O)cc3CC(=O)N([C@@H](C)CO)C[C@H]2C)cc1,inactive
13,C[C@H]1CCCCO[C@H](CN(C)Cc2ccc(Cl)c(Cl)c2)[C@@H](C)CN([C@@H](C)CO)C(=O)c2cc(NS(=O)(=O)c3ccc(F)cc3)ccc2O1,inactive
14,CC(C)NC(=O)Nc1ccc2c(c1)C(=O)N([C@@H](C)CO)C[C@H](C)[C@@H](CN(C)C(=O)Nc1ccccc1)OCCCC[C@@H](C)O2,inactive
15,C[C@H]1CN([C@@H](C)CO)C(=O)c2cccc(NC(=O)Nc3ccc(C(F)(F)F)cc3)c2O[C@H]1CN(C)Cc1ccc(C(F)(F)F)cc1,inactive
16,C[C@H]1CN([C@@H](C)CO)C(=O)c2cc(NC(=O)Nc3ccc4c(c3)OCO4)ccc2O[C@@H]1CN(C)Cc1ccc(Cl)c(Cl)c1,inactive
17,CC(C)CC#Cc1ccc2c(c1)O[C@@H](CN(C)C(=O)c1cccnc1)[C@H](C)CN([C@H](C)CO)S2(=O)=O,inactive
18,C[C@@H]1CN([C@@H](C)CO)C(=O)Cc2cc(NC(=O)CCCCCC(=O)Nc3ccccc3N)ccc2O[C@@H]1CN(C)Cc1ccc(-c2ccccc2)cc1,active

row,SMILES,cytotoxicity call
1,CS(=O)(=O)N1CCc2c(-c3cnc(N)nc3)nc(N3CCOCC3)nc21,active
2,CCCCC(=O)c1ccc(O)cc1,inactive
3,C[C@@H]1CN([C@H](C)CO)C(=O)Cc2cc(NC(=O)Nc3ccc(C(F)(F)F)cc3)ccc2O[C@@H]1CN(C)C(=O)NC1CCCCC1,active
4,C[C@@H]1CN([C@H](C)CO)C(=O)Cc2cc(NC(=O)Nc3cccc4ccccc34)ccc2O[C@@H]1CN(C)Cc1ccc2c(c1)OCO2,active
5,CCCNC(=O)c1cc2c(c(-c3cccc(-c4cc5ccccc5o4)c3)n1)[C@H](CCO)N(C(=O)NC(C)C)C2,inactive
6,C[C@@H]1CN([C@H](C)CO)C(=O)c2ccccc2-c2ccccc2CO[C@H]1CN(C)C(=O)Nc1ccccc1C(F)(F)F,inactive
7,COc1ccc(CN(C)C[C@H]2OCCCC[C@@H](C)Oc3ccc(NS(=O)(=O)c4c(C)noc4C)cc3C(=O)N([C@H](C)CO)C[C@@H]2C)cc1,inactive
8,CN1CCN(C(=O)C[C@@H]2CC[C@H]3[C@H](COc4ccc(NC(=O)C5CCOCC5)cc4C(=O)N3C)O2)CC1,inactive
9,C[C@H](NC(=O)[C@@H]1CCCC[C@H]1C(=O)O)c1ccccc1.C[C@H](NC(=O)[C@H]1CCCC[C@H]1C(=O)O)c1ccccc1,inactive
10,Cc1nn2cc(CN)nc2s1,inactive
11,C[C@@H]1CCCCO[C@H](CN(C)S(=O)(=O)c2ccc(Cl)cc2)[C@@H](C)CN([C@H](C)CO)C(=O)c2cc(NC(=O)NC3CCCCC3)ccc2O1,inactive
12,O=C(C[C@H]1CC[C@H](NS(=O)(=O)c2ccccc2)[C@@H](CO)O1)NCc1ccncn1,inactive
13,O=c1[nH]snc1N1CCCCC1,inactive
14,C[C@@H]1CN([C@H](C)CO)C(=O)c2cc(C#Cc3ccncc3)cnc2O[C@@H]1CN(C)C(=O)c1ccccc1F,inactive
15,COc1ccc(NC(=O)Nc2ccc3c(c2)C(=O)N([C@H](C)CO)C[C@H](C)[C@@H](CN(C)S(=O)(=O)c2ccc(F)cc2)OCCCC[C@H](C)O3)cc1,inactive
16,COc1ncc(-c2ccc3c(Nc4cc(Oc5cc(F)cc(F)c5)cc(C(=O)O)c4)c(S(=O)(=O)NC4CC4)cnc3c2)c(OC)n1,inactive
17,Cc1ccc(S(=O)(=O)Nc2ccc3c(c2)CC(=O)N([C@H](C)CO)C[C@@H](C)[C@@H](CN(C)Cc2ccc(-c4ccccc4)cc2)O3)cc1,active
